From PubChem BioAssay AID1159580 (chemical genetic matrix, 2015)
“And” between values parts separate entries of the source, which are not always exact repeats. Identical values can stand only once. Hit rate of the full screen: of about 5,500 compounds, about 2,000 (36%) were called active. Inconclusive results (about 18%) are left out. Rule as the data show it: active = normalized growth mostly below about 0.91 (no sharp cut-off); inconclusive = no clear call, values can overlap the other calls; inactive = mostly above about 0.92. The list shows a part of the results.

Assay: chemical genetic growth profiling, strain panel (AID 1159580);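 also: tested at 20 µM; growth read once vehicle control cultures reached saturation at 30 °C; 1 = growth at the plate median or of vehicle wells; lower values mean less growth of the strain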
Details: S. cerevisiae deletion strains, growth OD

Measured: normalized growth

CCCN(CCC)C(=O)C(CCC(=O)O)NC(=O)c1ccccc1 (stereo not given)
inactive: locus YAL013W, strain DEP1, stronger effect = lower value 0.996 and 1.01 | locus YAL021C, strain ccr4, stronger effect = lower value 0.98 | locus YAL026C, strain drs2, stronger effect = lower value 0.987 | locus YAL030W, strain snc1, stronger effect = lower value 1 | locus YAL040C, strain CLN3, stronger effect = lower value 1 | locus YBL061C, strain skt5, stronger effect = lower value 0.983 | locus YBR009C, strain hhf1, stronger effect = lower value 0.992 | locus YBR021W, strain FUR4, stronger effect = lower value 1.01 | locus YBR023C, strain chs3, stronger effect = lower value 0.992 | locus YBR171W, strain sec66, stronger effect = lower value 0.98 | locus YBR229C, strain ROT2, stronger effect = lower value 0.999 | locus YBR231C, strain swc5, stronger effect = lower value 0.979 | locus YBR279W, strain paf1, stronger effect = lower value 0.979 | locus YCL011C, strain gbp2, stronger effect = lower value 0.983 | locus YCL016C, strain dcc1, stronger effect = lower value 1.01 | locus YCL029C, strain bik1, stronger effect = lower value 0.985 | locus YCL061C, strain MRC1 (second series), stronger effect = lower value 1 | locus YCL061C, strain MRC1, stronger effect = lower value 0.994 | locus YCL069W, strain vba3, stronger effect = lower value 0.996 | locus YCR088W, strain abp1, stronger effect = lower value 0.98 | locus YDL005C, strain med2, stronger effect = lower value 0.99 | locus YDL035C, strain GPR1, stronger effect = lower value 1.02 | locus YDL040C, strain nat1, stronger effect = lower value 0.993 | locus YDL074C, strain BRE1, stronger effect = lower value 0.987 | locus YDL101C, strain DUN1, stronger effect = lower value 0.994 | locus YDL134C, strain PPH21, stronger effect = lower value 0.996 | locus YDL185W, strain tfp1, stronger effect = lower value 0.958 | locus YDL192W, strain arf1, stronger effect = lower value 0.979 | locus YDR001C, strain nth1, stronger effect = lower value 0.973 | locus YDR069C, strain doa4, stronger effect = lower value 0.993 | locus YDR101C, strain arx1, stronger effect = lower value 0.994 | locus YDR137W, strain rgp1, stronger effect = lower value 1.02 | locus YDR150W, strain NUM1, stronger effect = lower value 0.991 and 0.999 | locus YDR159W, strain sac3, stronger effect = lower value 0.935 | locus YDR162C, strain NBP2, stronger effect = lower value 1 | locus YDR195W, strain ref2 1.02 | locus YDR297W, strain sur2, stronger effect = lower value 0.987 | locus YDR318W, strain mcm21, stronger effect = lower value 0.994 | locus YDR334W, strain swr1, stronger effect = lower value 0.962 | locus YDR335W, strain msn5, stronger effect = lower value 0.981 | locus YDR363W, strain ESC2, stronger effect = lower value 1.01 | locus YDR388W, stronger effect = lower value 1 | locus YDR392W, strain spt3, stronger effect = lower value 0.986 | locus YDR502C, strain sam2, stronger effect = lower value 1.01 | locus YEL003W, strain gim4, stronger effect = lower value 0.997 | locus YEL037C, strain rad23, stronger effect = lower value 0.982 | locus YEL061C, strain CIN8 (second series), stronger effect = lower value 0.965 | locus YEL061C, strain CIN8, stronger effect = lower value 0.992 | locus YER002W, strain NOP16, stronger effect = lower value 0.986 | locus YER015W, strain faa2, stronger effect = lower value 0.989 | locus YER016W, strain bim1, stronger effect = lower value 0.992 | locus YER110C, stronger effect = lower value 0.991 | locus YER111C, strain swi4, stronger effect = lower value 0.996 | locus YER155C, strain BEM2 (second series), stronger effect = lower value 0.985 | locus YER155C, strain BEM2, stronger effect = lower value 1 | locus YER167W, strain BCK2, stronger effect = lower value 0.993 | locus YFR010W, strain ubp6, stronger effect = lower value 0.982 | locus YGL078C, strain dbp3, stronger effect = lower value 0.996 | locus YGL086W, strain mad1, stronger effect = lower value 1.01 | locus YGL167C, strain pmr1, stronger effect = lower value 0.986 | locus YGL173C, strain kem1, stronger effect = lower value 0.982 | locus YGL227W, strain vid30, stronger effect = lower value 0.986 | locus YGL240W, strain doc1, stronger effect = lower value 0.987 | locus YGL248W, strain PDE1, stronger effect = lower value 1.01 | locus YGL253W, strain hxk2, stronger effect = lower value 0.982 | locus YGR078C, strain PAC10, stronger effect = lower value 0.984 and 1.01 | locus YGR135W, strain pre9, stronger effect = lower value 0.989 | locus YGR229C, strain SMI1, stronger effect = lower value 1.02 | locus YGR252W, strain gcn5, stronger effect = lower value 1.13 | locus YHR013C, strain ard1, stronger effect = lower value 1.01 | locus YHR027C, strain rpn1, stronger effect = lower value 0.982 | locus YHR030C, strain SLT2, stronger effect = lower value 0.992 | locus YHR079C, strain IRE1 (second series), stronger effect = lower value 0.991 | locus YHR079C, strain IRE1, stronger effect = lower value 0.979 | locus YHR094C, strain hxt1, stronger effect = lower value 0.943 | locus YHR129C, strain ARP1, stronger effect = lower value 0.998 | locus YHR142W, strain chs7, stronger effect = lower value 0.977 | locus YHR200W, strain rpn10, stronger effect = lower value 0.989 | locus YIL066C, strain RNR3, stronger effect = lower value 0.994 | locus YIL073C, strain SPO22, stronger effect = lower value 0.93 | locus YIL125W, strain kgd1, stronger effect = lower value 0.985 | locus YIR030C, strain dcg1, stronger effect = lower value 0.988 | locus YJL092W, strain hpr5, stronger effect = lower value 0.997 | locus YJL095W, strain BCK1 (second series), stronger effect = lower value 0.968 | locus YJL095W, strain BCK1, stronger effect = lower value 0.968 and 0.993 | locus YJL115W, strain asf1, stronger effect = lower value 0.99 | locus YJL129C, strain trk1, stronger effect = lower value 0.968 | locus YJL134W, strain LCB3, stronger effect = lower value 1 | locus YJL154C, strain vps35, stronger effect = lower value 0.962 | locus YJL164C, strain tpk1, stronger effect = lower value 1 | locus YJL166W, strain qcr8, stronger effect = lower value 0.983 | locus YJL168C, strain set2, stronger effect = lower value 0.985 | locus YJL187C, strain SWE1 (second series), stronger effect = lower value 0.982 | locus YJR043C, strain POL32, stronger effect = lower value 0.985 | locus YJR066W, strain TOR1, stronger effect = lower value 0.926
